Data on 36 targets can be found in the supplement of paper PMC10849652.

Of roughly 7,900 targets only a part is listed; those with a hit were picked by preference. About 0.6% of all pairs of compound and target were hits. Unmarked numbers belong to inactive results.

UniProt Q9Y6I4, sequence (Q9Y6I4 whole entry, looked up): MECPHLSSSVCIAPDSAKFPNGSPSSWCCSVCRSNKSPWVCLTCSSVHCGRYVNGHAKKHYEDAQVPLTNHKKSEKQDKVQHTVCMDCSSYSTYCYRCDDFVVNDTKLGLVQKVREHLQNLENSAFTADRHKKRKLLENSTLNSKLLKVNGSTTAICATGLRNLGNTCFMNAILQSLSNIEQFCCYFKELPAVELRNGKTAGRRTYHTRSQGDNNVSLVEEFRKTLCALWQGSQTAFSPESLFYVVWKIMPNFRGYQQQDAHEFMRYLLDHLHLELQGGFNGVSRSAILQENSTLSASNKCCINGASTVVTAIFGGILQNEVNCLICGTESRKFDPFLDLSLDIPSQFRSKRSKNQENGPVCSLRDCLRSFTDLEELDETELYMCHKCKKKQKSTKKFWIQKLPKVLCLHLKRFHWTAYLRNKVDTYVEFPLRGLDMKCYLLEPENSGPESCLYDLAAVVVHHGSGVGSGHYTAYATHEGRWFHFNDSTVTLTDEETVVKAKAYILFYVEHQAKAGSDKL
UniProt O95155, sequence (O95155 whole entry, looked up): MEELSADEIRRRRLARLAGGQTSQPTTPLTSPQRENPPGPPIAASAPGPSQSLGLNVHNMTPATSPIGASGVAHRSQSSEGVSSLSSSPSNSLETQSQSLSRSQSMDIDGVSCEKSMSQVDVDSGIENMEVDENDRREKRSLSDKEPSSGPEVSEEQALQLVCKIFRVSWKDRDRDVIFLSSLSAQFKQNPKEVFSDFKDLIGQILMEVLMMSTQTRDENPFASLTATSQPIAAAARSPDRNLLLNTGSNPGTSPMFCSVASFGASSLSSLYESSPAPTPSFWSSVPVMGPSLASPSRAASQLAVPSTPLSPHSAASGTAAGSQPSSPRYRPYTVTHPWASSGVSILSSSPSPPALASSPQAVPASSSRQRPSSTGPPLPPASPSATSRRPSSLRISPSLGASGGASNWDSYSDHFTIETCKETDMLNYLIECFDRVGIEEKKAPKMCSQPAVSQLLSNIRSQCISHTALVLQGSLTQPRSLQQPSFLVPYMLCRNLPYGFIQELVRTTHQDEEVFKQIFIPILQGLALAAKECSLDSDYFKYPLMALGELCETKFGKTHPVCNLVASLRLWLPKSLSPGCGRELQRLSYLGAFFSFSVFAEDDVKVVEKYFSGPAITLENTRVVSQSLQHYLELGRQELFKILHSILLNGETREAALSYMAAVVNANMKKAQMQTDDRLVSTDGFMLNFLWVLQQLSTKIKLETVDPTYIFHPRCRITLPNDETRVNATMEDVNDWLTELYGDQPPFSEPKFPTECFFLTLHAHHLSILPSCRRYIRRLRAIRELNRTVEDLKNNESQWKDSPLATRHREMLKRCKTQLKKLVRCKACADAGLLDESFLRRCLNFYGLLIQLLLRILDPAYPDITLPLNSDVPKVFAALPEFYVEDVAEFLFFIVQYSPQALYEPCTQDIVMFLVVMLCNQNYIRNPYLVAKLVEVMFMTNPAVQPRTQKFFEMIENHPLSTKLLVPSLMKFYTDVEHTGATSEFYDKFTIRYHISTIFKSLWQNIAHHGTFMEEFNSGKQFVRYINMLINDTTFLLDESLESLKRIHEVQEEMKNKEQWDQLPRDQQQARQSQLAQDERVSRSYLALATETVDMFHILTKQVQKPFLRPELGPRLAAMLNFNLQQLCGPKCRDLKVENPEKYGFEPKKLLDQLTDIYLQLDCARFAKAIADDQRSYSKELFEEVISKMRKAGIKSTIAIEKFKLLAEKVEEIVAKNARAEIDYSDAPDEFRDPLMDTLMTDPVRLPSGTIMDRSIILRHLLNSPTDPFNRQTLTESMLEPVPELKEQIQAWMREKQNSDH
UniProt O95857, sequence (O95857 whole entry, looked up): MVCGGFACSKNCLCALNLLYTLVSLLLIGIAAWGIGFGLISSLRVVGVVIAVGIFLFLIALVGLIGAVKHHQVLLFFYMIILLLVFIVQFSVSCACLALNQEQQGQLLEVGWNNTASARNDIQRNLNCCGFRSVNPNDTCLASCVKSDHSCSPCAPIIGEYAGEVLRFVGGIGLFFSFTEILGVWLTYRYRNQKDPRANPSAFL
UniProt P30291, sequence (P30291 whole entry, looked up): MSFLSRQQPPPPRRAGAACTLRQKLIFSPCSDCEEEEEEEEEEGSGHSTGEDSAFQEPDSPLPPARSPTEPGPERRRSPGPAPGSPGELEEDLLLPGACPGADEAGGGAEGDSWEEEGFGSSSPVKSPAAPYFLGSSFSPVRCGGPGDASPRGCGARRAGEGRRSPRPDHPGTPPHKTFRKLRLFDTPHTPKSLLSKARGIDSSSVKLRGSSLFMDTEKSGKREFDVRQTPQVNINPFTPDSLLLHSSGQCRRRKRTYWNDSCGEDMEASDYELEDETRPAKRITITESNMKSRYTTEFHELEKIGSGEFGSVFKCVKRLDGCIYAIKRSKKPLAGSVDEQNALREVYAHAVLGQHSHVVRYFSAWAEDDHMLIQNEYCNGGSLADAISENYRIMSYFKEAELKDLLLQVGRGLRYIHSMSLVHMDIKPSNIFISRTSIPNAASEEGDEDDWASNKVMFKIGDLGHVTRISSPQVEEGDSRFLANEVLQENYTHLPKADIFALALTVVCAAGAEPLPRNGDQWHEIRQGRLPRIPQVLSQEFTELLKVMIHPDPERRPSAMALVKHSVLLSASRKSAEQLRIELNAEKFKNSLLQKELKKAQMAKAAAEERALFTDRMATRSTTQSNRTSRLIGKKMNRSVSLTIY
UniProt P61960, sequence (P61960 whole entry, looked up): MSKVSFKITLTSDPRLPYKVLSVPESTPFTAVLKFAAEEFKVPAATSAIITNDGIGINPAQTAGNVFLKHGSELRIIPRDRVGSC
UniProt Q9H270, sequence (Q9H270 whole entry, looked up): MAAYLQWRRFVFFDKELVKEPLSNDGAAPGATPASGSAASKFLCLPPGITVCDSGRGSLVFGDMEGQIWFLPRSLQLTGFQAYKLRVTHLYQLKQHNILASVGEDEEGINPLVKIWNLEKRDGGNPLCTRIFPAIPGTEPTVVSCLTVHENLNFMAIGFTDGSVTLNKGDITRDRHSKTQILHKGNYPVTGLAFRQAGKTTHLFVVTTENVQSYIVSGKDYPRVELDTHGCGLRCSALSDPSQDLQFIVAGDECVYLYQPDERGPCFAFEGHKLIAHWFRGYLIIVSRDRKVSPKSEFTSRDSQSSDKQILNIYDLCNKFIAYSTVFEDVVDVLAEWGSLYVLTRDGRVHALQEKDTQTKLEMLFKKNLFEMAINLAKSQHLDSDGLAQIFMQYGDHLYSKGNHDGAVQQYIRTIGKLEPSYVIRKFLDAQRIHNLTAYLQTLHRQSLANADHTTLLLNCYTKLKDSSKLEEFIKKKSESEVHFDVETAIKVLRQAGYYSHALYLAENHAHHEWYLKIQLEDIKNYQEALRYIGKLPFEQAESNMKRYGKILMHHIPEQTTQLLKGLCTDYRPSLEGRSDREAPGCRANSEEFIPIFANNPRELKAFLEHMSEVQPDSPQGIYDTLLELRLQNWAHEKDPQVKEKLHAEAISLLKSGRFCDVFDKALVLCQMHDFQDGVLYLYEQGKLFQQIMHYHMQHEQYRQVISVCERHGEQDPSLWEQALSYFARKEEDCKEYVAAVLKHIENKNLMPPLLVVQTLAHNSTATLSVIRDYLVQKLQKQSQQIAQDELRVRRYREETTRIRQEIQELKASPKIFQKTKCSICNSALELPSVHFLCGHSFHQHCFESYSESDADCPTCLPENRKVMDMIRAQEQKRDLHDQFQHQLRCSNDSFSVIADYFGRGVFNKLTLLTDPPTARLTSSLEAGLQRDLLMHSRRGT
UniProt Q9NQ34, sequence (Q9NQ34 whole entry, looked up): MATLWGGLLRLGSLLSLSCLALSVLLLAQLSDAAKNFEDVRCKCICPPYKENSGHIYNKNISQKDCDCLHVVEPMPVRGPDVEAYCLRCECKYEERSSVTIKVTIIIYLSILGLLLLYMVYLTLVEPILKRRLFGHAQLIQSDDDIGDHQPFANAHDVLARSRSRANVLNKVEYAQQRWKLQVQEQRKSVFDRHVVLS
UniProt Q9UK41, sequence (Q9UK41 whole entry, looked up): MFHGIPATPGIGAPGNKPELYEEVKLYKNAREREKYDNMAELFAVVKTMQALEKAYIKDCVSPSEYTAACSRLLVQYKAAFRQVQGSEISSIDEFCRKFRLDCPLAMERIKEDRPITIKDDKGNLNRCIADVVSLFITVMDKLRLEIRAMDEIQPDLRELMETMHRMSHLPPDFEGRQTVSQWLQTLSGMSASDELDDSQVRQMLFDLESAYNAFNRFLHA
UniProt Q9H4I3, sequence (Q9H4I3 whole entry, looked up): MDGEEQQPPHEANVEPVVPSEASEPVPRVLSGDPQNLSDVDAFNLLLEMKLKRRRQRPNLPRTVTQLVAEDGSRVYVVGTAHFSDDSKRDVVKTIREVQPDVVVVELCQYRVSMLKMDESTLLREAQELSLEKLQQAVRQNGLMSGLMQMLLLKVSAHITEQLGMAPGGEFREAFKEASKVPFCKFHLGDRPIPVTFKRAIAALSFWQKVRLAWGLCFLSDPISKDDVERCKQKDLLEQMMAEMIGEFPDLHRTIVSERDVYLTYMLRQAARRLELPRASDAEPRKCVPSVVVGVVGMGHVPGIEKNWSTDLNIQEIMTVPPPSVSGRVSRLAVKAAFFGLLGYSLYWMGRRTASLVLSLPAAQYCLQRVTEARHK
UniProt Q7Z7N9, sequence (Q7Z7N9 whole entry, looked up): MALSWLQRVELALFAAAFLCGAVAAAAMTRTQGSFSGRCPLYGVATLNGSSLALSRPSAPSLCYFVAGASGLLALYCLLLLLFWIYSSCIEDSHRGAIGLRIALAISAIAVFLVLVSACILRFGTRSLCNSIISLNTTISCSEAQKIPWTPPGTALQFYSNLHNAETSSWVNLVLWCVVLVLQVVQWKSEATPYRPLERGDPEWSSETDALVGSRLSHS
UniProt Q9BUB7, sequence (Q9BUB7 whole entry, looked up): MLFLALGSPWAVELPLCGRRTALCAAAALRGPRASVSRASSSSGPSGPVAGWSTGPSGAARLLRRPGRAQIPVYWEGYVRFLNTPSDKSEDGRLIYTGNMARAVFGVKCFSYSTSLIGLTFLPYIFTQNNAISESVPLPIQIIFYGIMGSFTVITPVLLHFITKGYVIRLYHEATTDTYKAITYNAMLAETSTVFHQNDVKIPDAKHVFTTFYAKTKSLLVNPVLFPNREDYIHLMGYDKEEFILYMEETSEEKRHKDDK

Compound in one assay: CC[C@@H]1C(=O)N(C)c2cnc(Nc3ccc(C(=O)N[C@H]4CC[C@H](N5CCN(CC6CC6)CC5)CC4)cc3OC)nc2N1C(C)C [volasertib]
As to the kind of experiment: log2 fold change, soluble protein after heating vs DMSO (PISA); higher = thermal stabilisation; K562 cells, 10 uM, 30 min; active = over 0.2 and 3.5 SD of the protein, either way, in both replicates (recomputed). In a few lines: (§1)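 Quantification of soluble protein used TMTpro 16plex LC-MS/MS, with channel sums equalised. Samples were the supernatant after 21,000xg for 90 min of pooled aliquots from K562 cells (2×10^6 cells/mL) treated with 10 μM compound for 30 min, heated for 3 min over 48°C-58°C, and extracted in PBS with 0.5% NP-40 at 4°C. Values, from duplicates, describe thermal stability against control samples on a log2 fold-change scale.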
With VPS11 (UniProt Q9H270), the log2 fold change is -0.53 (active).

Regarding TXNL4B (UniProt Q9NX01), the log2 fold change is -0.111.

In the case of USP3 (UniProt Q9Y6I4), the log2 fold change is -0.325.

With TRIM4 (UniProt Q9C037), the log2 fold change was -0.042.

Turning to TMEM128 (UniProt Q5BJH2), the log2 fold change was -0.005.

As to VPS53 isoform 4 (UniProt Q5VIR6), the log2 fold change was -0.358 (active).

Consider VPS37A (UniProt Q8NEZ2), for which the log2 fold change is -0.707 (active).

With TUBA4A (UniProt P68366), the log2 fold change is -0.01.

Turning to VDAC1 (UniProt P21796), the log2 fold change was 0.063.

Turning to UBA52 (UniProt P62987), the log2 fold change is 0.572.

As for VPS28 (UniProt Q9UK41), the log2 fold change is -0.3 (active).

Regarding UNC119B (UniProt A6NIH7), the log2 fold change was 0.066.

Regarding TRMT61A (UniProt Q96FX7), the log2 fold change was 0.161.

For the target WNK1 isoform 7 (UniProt Q9H4A3), the log2 fold change is -0.01.

As for TSPAN13 (UniProt O95857), the log2 fold change was 0.098.

With TTI2 (UniProt Q6NXR4), the log2 fold change was -0.414 (active).

For TTC33 (UniProt Q6PID6), the log2 fold change is -0.027.

UTP3 (UniProt Q9NQZ2): the log2 fold change was -0.012.

In the case of ULBP1 (UniProt Q9BZM6), the log2 fold change is -0.178.

Regarding UBE3B (UniProt Q7Z3V4), the log2 fold change was -0.554 (active).

For VPS13B (UniProt Q7Z7G8), the log2 fold change was -0.088.

As to TMEM70 (UniProt Q9BUB7), the log2 fold change is 0.064.

Regarding UBE4B isoform 4 (UniProt O95155), the log2 fold change is -0.229 (active).

VPS72 isoform 2 (UniProt Q15906): the log2 fold change is 0.135.

In the case of UBIAD1 (UniProt Q9Y5Z9), the log2 fold change is -0.065.

Turning to TRIM44 (UniProt Q96DX7), the log2 fold change was -0.028.

For the target UGDH (UniProt O60701), the log2 fold change is -0.128.

With TRABD (UniProt Q9H4I3), the log2 fold change was 0.215.

For UBXN8 (UniProt O00124), the log2 fold change was -0.179.

Regarding WEE1 (UniProt P30291), the log2 fold change is 0.07.

As to UCHL5 isoform 3 (UniProt Q9Y5K5), the log2 fold change is -0.617 (active).

Turning to UFM1 (UniProt P61960), the log2 fold change was -0.13.

On to TSC2 (UniProt P49815), for which the log2 fold change was -0.23.

As to TMEM9B (UniProt Q9NQ34), the log2 fold change was -0.192.

As for VKORC1 (UniProt Q9BQB6), the log2 fold change is -0.079.

On to TMEM179B (UniProt Q7Z7N9), for which the log2 fold change is 0.052.

Compound in a further assay: CC[C@H](C)N1C=C(C2=C(C=C(C=C21)C3=CN=C(C=C3)N4CCNCC4)C(=O)NCC5=C(C=C(NC5=O)C)C)C
Described as above. Summed up: as §1
For VPS11 (UniProt Q9H270), the log2 fold change was 0.14.

Consider TXNL4B (UniProt Q9NX01), for which the log2 fold change was -0.036.

In the case of USP3 (UniProt Q9Y6I4), the log2 fold change is 0.04.

Take TRIM4 (UniProt Q9C037): the log2 fold change is 0.178.

For TMEM128 (UniProt Q5BJH2), the log2 fold change was 0.015.

Regarding VPS53 isoform 4 (UniProt Q5VIR6), the log2 fold change was 0.033.

Take VPS37A (UniProt Q8NEZ2): the log2 fold change was 0.085.

As for TUBA4A (UniProt P68366), the log2 fold change is 0.007.

VDAC1 (UniProt P21796): the log2 fold change is -0.013.

With VPS28 (UniProt Q9UK41), the log2 fold change is 0.032.

Regarding UNC119B (UniProt A6NIH7), the log2 fold change is -0.224.

In the case of TRMT61A (UniProt Q96FX7), the log2 fold change is 0.022.

On to WNK1 isoform 7 (UniProt Q9H4A3), for which the log2 fold change was 0.04.

Turning to TSPAN13 (UniProt O95857), the log2 fold change was -0.083.

As to TTI2 (UniProt Q6NXR4), the log2 fold change is 0.021.

In the case of UBE3B (UniProt Q7Z3V4), the log2 fold change is 0.088.

As for VPS13B (UniProt Q7Z7G8), the log2 fold change was 0.004.

Consider TMEM70 (UniProt Q9BUB7), for which the log2 fold change is -0.017.

In the case of UBE4B isoform 4 (UniProt O95155), the log2 fold change is 0.024.

Turning to VPS72 isoform 2 (UniProt Q15906), the log2 fold change was -0.072.

On to UBIAD1 (UniProt Q9Y5Z9), for which the log2 fold change is -0.014.

As to TRIM44 (UniProt Q96DX7), the log2 fold change was -0.024.

UGDH (UniProt O60701): the log2 fold change is 0.11.

With TRABD (UniProt Q9H4I3), the log2 fold change was 0.

As for WEE1 (UniProt P30291), the log2 fold change is -0.028.

On to UCHL5 isoform 3 (UniProt Q9Y5K5), for which the log2 fold change was 0.126.

Take UFM1 (UniProt P61960): the log2 fold change is -0.092.

Take TMEM9B (UniProt Q9NQ34): the log2 fold change is -0.011.

In the case of VKORC1 (UniProt Q9BQB6), the log2 fold change was -0.088.

Turning to TMEM179B (UniProt Q7Z7N9), the log2 fold change was 0.029.

Compound in the next assay: CC[C@H](C)[C@@H](C(=O)N[C@@H]([C@@H](C)O)C(=O)N[C@@H](CC(C)C)C(=O)[C@]1(CO1)C)NC(=O)[C@H]([C@@H](C)CC)N(C)C(=O)C [epoxomicin]
Described as above. Summed up:
as §1
For the target VPS11 (UniProt Q9H270), the log2 fold change was 0.025.

For the target USP3 (UniProt Q9Y6I4), the log2 fold change was -0.083.

For TRIM4 (UniProt Q9C037), the log2 fold change was 0.111.

Take TMEM128 (UniProt Q5BJH2): the log2 fold change was 0.003.

In the case of VPS53 isoform 4 (UniProt Q5VIR6), the log2 fold change is 0.041.

With VPS37A (UniProt Q8NEZ2), the log2 fold change is 0.045.

For the target TUBA4A (UniProt P68366), the log2 fold change was 0.055.

With VDAC1 (UniProt P21796), the log2 fold change is 0.012.

UBA52 (UniProt P62987): the log2 fold change is -0.29.

Consider VPS28 (UniProt Q9UK41), for which the log2 fold change was 0.09.

In the case of TRMT61A (UniProt Q96FX7), the log2 fold change was -0.061.

As for WNK1 isoform 7 (UniProt Q9H4A3), the log2 fold change is 0.013.

For the target TSPAN13 (UniProt O95857), the log2 fold change is -0.148.

In the case of TTI2 (UniProt Q6NXR4), the log2 fold change is 0.085.

Regarding TTC33 (UniProt Q6PID6), the log2 fold change is 0.049.

UTP3 (UniProt Q9NQZ2): the log2 fold change was -0.376.

For the target ULBP1 (UniProt Q9BZM6), the log2 fold change is 0.152.

UBE3B (UniProt Q7Z3V4): the log2 fold change was -0.023.

Regarding VPS13B (UniProt Q7Z7G8), the log2 fold change was 0.019.

For the target TMEM70 (UniProt Q9BUB7), the log2 fold change was 0.001.

As for UBE4B isoform 4 (UniProt O95155), the log2 fold change is 0.023.

Take VPS72 isoform 2 (UniProt Q15906): the log2 fold change is -0.107.

On to UGDH (UniProt O60701), for which the log2 fold change is 0.064.

TRABD (UniProt Q9H4I3): the log2 fold change was -0.004.

For the target UBXN8 (UniProt O00124), the log2 fold change is 0.073.

On to WEE1 (UniProt P30291), for which the log2 fold change is 0.203.

Regarding UCHL5 isoform 3 (UniProt Q9Y5K5), the log2 fold change was 0.293.

With UFM1 (UniProt P61960), the log2 fold change is 0.023.

TSC2 (UniProt P49815): the log2 fold change was -0.01.

On to TMEM9B (UniProt Q9NQ34), for which the log2 fold change was 0.109.

As to TMEM179B (UniProt Q7Z7N9), the log2 fold change was -0.44 (active).
